High-throughput results deposited in PubChem BioAssay by National Center for Advancing Translational Sciences (NCATS).
This is a sample that favours compounds with a hit; in the whole collection about 0.52% have one here.
PGK inhibitor – inhibitors of T. brucei phosphoglycerate kinase; AID 602233; P07378; PGK/GAPDH coupled, Kinase-Glo luminescence, 60 min; Potency, µM (doses to about 57.5 µM), without a hit: at the top dose activity change, negative = inhibition, actives largely listed as inhibitors; 0.043% of 380,000 active; further: nearly all actives have a fitted effect of over 60% in size
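Luminescent ATP detection (Kinase-Glo Plus) follows a 60-minute room-temperature incubation, with wells lacking PGK as controls. Buffer: 100 mM TEA (pH 7.6), 5 mM MgCl2, 0.01% Tween-20. Coupling enzyme GAPDH (100 nM final) supplies unstable 1,3-BPG in-well.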
USP2a inh – inhibitors of human ubiquitin-specific protease USP2a; O75604; 0.01% of 330,000 active; USP2 core, Ub-CHOP2 coupled fluorogenic reporter, 485/531; Potency, µM (highest dose often 38.3 µM), without a hit: top-dose activity change, negative = inhibition, most hits filed as inhibitors; AID 463254;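 further: plate controls were DMSO wells for no effect and full inhibition by NEM control for full effect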
Target sequence (O75604 whole entry, looked up): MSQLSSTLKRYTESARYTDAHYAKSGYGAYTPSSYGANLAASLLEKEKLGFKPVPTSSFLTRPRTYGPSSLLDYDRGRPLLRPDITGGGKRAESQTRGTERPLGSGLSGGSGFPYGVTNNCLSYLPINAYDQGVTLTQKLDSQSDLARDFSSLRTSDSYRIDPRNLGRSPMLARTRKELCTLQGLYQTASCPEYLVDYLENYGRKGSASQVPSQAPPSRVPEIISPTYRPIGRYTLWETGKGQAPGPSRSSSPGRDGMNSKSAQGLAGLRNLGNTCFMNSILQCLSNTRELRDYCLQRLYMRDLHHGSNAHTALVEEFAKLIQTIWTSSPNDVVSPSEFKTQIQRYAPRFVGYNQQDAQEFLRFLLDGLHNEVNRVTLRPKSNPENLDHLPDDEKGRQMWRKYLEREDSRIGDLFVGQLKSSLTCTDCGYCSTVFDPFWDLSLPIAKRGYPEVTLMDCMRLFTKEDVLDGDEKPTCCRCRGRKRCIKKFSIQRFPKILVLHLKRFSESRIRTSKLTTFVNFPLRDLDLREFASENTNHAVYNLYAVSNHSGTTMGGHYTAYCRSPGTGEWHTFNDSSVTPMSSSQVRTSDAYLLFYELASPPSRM
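USP2 core (10nM final) preincubated 30min RT with compound in 20mM Tris-HCl pH 8.0, 2mM CaCl2, 2mM beta-mercaptoethanol, 0.05% CHAPS; 25nM Ub-CHOP2 plus 25nM reporter substrate added, fluorescence (Ex485/Em531) read after 60min.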
GCN5L2 inh – GCN5L2 (KAT2A) acetyltransferase inhibition | Q92830 | GCN5L2 HAT assay, ThioGlo1 CoA-SH fluorescence | Potency, µM (top dose mostly 58.9 µM), for inactives: top-dose activity change, negative = inhibition, most hits filed as inhibitors | 0.21% of 390,000 active | AID 504327
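ThioGlo1-coupled HAT assay: 20nM GCN5L2, 70uM acetyl-CoA, 75uM H3(1-25) peptide, pH 7.5. Fluorescence read at 340/540nm at start and after 20 min at room temperature.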
Tb PFK block – blocks T. brucei phosphofructokinase; O15648; T. brucei PFK, ADP-Glo luminescence; Potency, µM (highest dose often 57.5 µM), without a hit: at the highest dose activity, negative = inhibition, usual class: inhibitors; 0.17% of 330,000 active; AID 485367;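 further: 0% = uninhibited 1x PFK enzyme wells and -100% = no-enzyme wells; nearly all actives have a fitted effect of over 60% in size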
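Activity is normalized to no-enzyme wells (full inhibition) and 1.25 nM enzyme wells (no inhibition). Reaction: 0.5 mM F6P, 0.1 mM ATP, 45 min RT, ADP-Glo luminescence; concentration-response curves fitted and classed by quality.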
GLS inhibitor – glutaminase GLS (human) inhibition; GLS enzymatic activity, qHTS titration; Potency, µM (highest dose often 45.5 µM), inactives show at the highest dose activity change, negative = inhibition, usual class: inhibitors; 0.21% of 410,000 active; AID 624170
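Human kidney-isoform GLS in 45 mM KH2PO4 pH 8.2, 0.02% Tween-20, with compound, started with 1mM L-Glutamine (added stock). Glutamate oxidase/HRP/Amplex red coupled fluorescence read at start and after 30 min at RT.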
An asterisk follows results filed as active; i = inactive; ? = inconclusive; / = no result shown; ! = not active in a repeat. The call rests on the fitted dose curve; in most records, active means well fitted curve in the direction sought with a large enough effect; inconclusive means small, poorly fitted or top-dose-only effect, or another doubt; inactive means no such curve, though single readings can be large; an effect the other way counts as inactive or inconclusive. Unless noted, on the % scale 0 is the no-effect control and ±100 the full control effect; potency means the concentration at half of the fitted maximal effect.

SMILES | PGK inhibitor | USP2a inh | GCN5L2 inh | Tb PFK block | GLS inhibitor
CSC1CCCCC1(O)CSc1nc2ccccc2o1 (stereo not drawn) | -8.6% | 0.4% | -10.9% | 15.2% | 12.6µM*
CCCOCc1cc(CN2CCN(c3cccc(Cl)c3)CC2)c(O)c2ncccc12 | -6.4% | / | -12.9% | / | 0.8%
COc1ccc(OC)c(C2CC(=O)N3CN(c4cccc(Cl)c4)CSC3=C2C#N)c1 (stereo not drawn) | -9.0% | -0.8% | 25.1µM* | -29.4% | -21.5%
OC[C@@H]1[C@@H](c2ccc(F)cc2)C(c2ccccc2)=NN1c1ccccc1 | i | -3.0% | -14.4% | 3.4% | 16.8%
CCOc1nc2cccc(C(=O)OC(C)OC(=O)OC3CCCCC3)c2n1Cc1ccc(-c2ccccc2-c2nn[nH]n2)cc1 (stereo not drawn) | / | / | 20µM* | / | /
ClC(Cl)(Cl)c1nc2ccccc2n2nncc12 | 0.8% | -0.1% | -10.9% | 4.8% | 11.2µM*
Nc1ccc(O)c([N+](=O)[O-])c1 | -2.6% | -9.1% | -16.8% | -6.2% | 39.8µM*!
Cc1ccc(NC(=O)C(c2ccc(Cl)cc2)N2CCCCC2)cc1 (stereo not drawn) | 4.3% | -0.7% | 2.24µM* | -0.1% | -1.9%
CCCCCCNC(=O)N[C@H](C(=O)NCCC[C@H]1CN2C(=NC[C@H]2C)N1CCC(c1ccccc1)c1ccccc1)C(C)O (stereo partly drawn) | / | -4.1% | 7.94µM* | -18.6% | /
CCOC(=O)N1CCN(c2c(F)cc3[nH]c(=S)[nH]c3c2Br)CC1 | 0.8% | -2.6% | -6.9% | 12.2% | 7.08µM*
COc1ccc(NC(=O)Cn2c(SCc3ccc(C)cc3)nc3cccnc32)c(OC)c1 | i | / | -3.1% | / | -9.2%
O=C(CSc1nc(-c2ccc(F)cc2)nc2c1Cc1ccccc1O2)Nc1ccc(C(=O)O)cc1 | 15.8µM* | 3.7% | 14.1µM* | ? | -23.1%
O=C(CSc1nc(-c2ccccc2)nc2c1Cc1ccccc1O2)Nc1ccc(C(=O)O)cc1 | ? | -7.6% | 28.2µM* | ? | ?
Cc1cc(-c2ccc(C)c(S(=O)(=O)Nc3cccc(C#N)c3)c2)on1 | -10.0% | / | 25.5% | / | 1.8%
Nc1c(C(=O)O)cnc2c(-c3ccc(Cl)cc3)cnn12 | 31.6µM* | 0.7% | -4.1% | -2.0% | 0.6%
Cc1ccc(Nc2n[nH]c(=S)s2)cc1C | -2.4% | / | / | / | -5.7%
Cc1ccc(S(=O)(=O)NNc2ccccc2)cc1 | i | -0.8% | 28.2µM* | ? | 7.9%
CCc1ccccc1N1CSC2=C(C#N)C(c3cc(OC)c(OC)cc3OC)CC(=O)N2C1 (stereo not drawn) | -13.4% | -5.1% | ? | -27.4% | -3.3%
CCOc1cc(N2C(=O)CC3CS(=O)(=O)CC32)c(OCC)cc1NC(=O)c1ccccc1 (stereo not drawn) | -1.4% | -2.8% | -3.7% | -3.6% | 22.4µM*
OCCN(CCO)c1nc(N2CCCCC2)c2nc(N(CCO)CCO)nc(N3CCCCC3)c2n1 | -1.2% | ? | 25.1µM* | -10.8% | 15.7%
c1cnc2cc3c(cc2n1)[C@@H]1CNC[C@@H]3C1 | / | / | / | / | -0.6%
CCOC(=O)c1sc(=NC(=O)c2c(F)cccc2F)n(C)c1C | -5.3% | -2.0% | -3.3% | 4.5% | 17.8µM*
CCOC(=O)c1sc(=NC(=O)c2ccc(F)cc2)n(C)c1C | 0.3% | 3.5% | -5.8% | -0.1% | 3.4%
O=S(=O)(NCc1cccs1)c1ccccc1Cl | -1.3% | 1.3% | 1.1% | -4.3% | 5.2%
Nc1ccc(OC(=O)Nc2ccc(O)cc2)cc1 | -2.4% | -5.5% | -5.9% | -9.9% | 14.1µM*
SMILES | PGK inhibitor | USP2a inh | GCN5L2 inh | Tb PFK block | GLS inhibitor
Fc1ccc(C2CC(c3ccco3)=NN2c2ccccc2)cc1 (stereo not drawn) | 4.4% | -11.3% | -10.1% | 11.8% | -0.3%
CC(C)c1ccc(N=c2c([N+](=O)[O-])nn(-c3ccc4c(c3)OCCO4)n2O)cc1 | -4.5% | 3.7% | -6.4% | -3.7% | 11.2µM*
O=c1oc2c(CN3CCOCC3)c(O)ccc2cc1-c1ccc(Cl)cc1 | -9.2% | / | ? | / | 1.9%
O=c1[nH]c(/C=C\c2cccc(O)c2)nc(O)c1[N+](=O)[O-] | 2.5% | 0.0% | -8.3% | 0.2% | 11.1%
COc1ccc(OC)c(C2CC(=O)N3CN(c4cccc(Cl)c4C)CSC3=C2C#N)c1 (stereo not drawn) | -3.3% | -2.0% | 25.1µM* | -13.1% | 4.1%
Cc1onc(-c2c(F)cccc2Cl)c1C(=O)N[C@@H]1C(=O)N2[C@H]1SC(C)(C)[C@H]2C(=O)O | / | / | -7.0% | / | 3.55µM*
CCOC(=O)C1Nc2c(F)cc(C)cc2C2c3ccccc3CC12 (stereo not drawn) | -2.1% | / | / | / | 4.5%
Oc1ccc(CN2CCN(Cc3ccccc3)CC2)c2cccnc12 | -10.3% | 0.7% | -2.3% | -2.9% | -5.6%
Cc1ccc2c(C)c(C(=O)NCc3ccc(S(N)(=O)=O)cc3)oc2c1C | 3.7% | 0.4% | 20µM* | -4.7% | -9.3%
O=C(O)c1cccc(N2C(=O)c3cccc4cccc(c34)C2=O)c1 | -2.6% | 3.1% | -13.1% | 5.8% | 4.3%
C#CCOCCOCCOCCNc1nc(N2CCN(C(=O)CCCCCCCCCCNC(=O)[C@H]([C@@H](C)CC)n3cc(CCCCN=C(N)N)nn3)CC2)nc(N2CCN(C(=O)CCCCCCCCCCNC(=O)[C@H](CCCN=C(N)N)n3cc(C[C@@H](C)CC)nn3)CC2)n1 | / | 11.2µM* | -13.9% | -5.5% | /
O=c1oc2cc(O)ccc2cc1-c1ccccc1 | -29.4% | -0.4% | ? | 2.3% | 36.5%
CSC1=C(C#N)C(=O)NC(c2ccccc2O)S1 (stereo not drawn) | -0.8% | 0.2% | -2.1% | -3.4% | -1.5%
Cc1nc(-c2ccc(Cl)cc2)sc1CCNC(=O)c1ccco1 | -5.8% | / | 3.0% | / | 5.2%
Cc1cccc(Cn2c(CNS(=O)(=O)c3ccc(C(C)C)cc3)nc3cccnc32)c1 | 1.9% | / | -3.0% | / | 3.7%
Cc1ccc(-c2cn(-c3ccccc3)c(=S)[nH]2)cc1C | i | -11.0% | -21.1% | -26.3% | 5.9%
COc1ccc(OC)c([C@@H]2Nc3ccc(C(=O)O)cc3[C@@H]3C=CC[C@@H]32)c1 | -7.7% | / | -5.2% | / | ?
COCCN1C(=O)CC(NNC(=O)c2ccc(S(=O)(=O)N3CCCC3)cc2)C1=O (stereo not drawn) | -6.7% | -0.8% | 7.3% | 7.9% | 10µM*
